Test results reported in PubChem BioAssay (Tox21).
“And” between values parts separate entries of the source, which are not always exact repeats. Equal values may be shown once. Inconclusive results are not listed. Where a call stands in place of a potency, no number is given. Some structures have more than one record in an assay (separate samples or runs), and their calls can disagree. The source made the active and inactive calls. Unless noted, calls come from the whole dose curve.

Legend:
[1] = Nuclear factor erythroid 2-related factor 2/antioxidant responsive element (Nrf2/ARE) small molecule agonists: qHTS cell viability counter screen in human keratinocytes (AID 1919968; active = well fitted curve in the direction sought with a large enough effect in the repeat runs; an effect the other way counts as inactive or inconclusive; note: nearly all actives have a fitted effect of over 55% in size; note: potency is the fitted concentration of half-maximal effect)
Summary of the method: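 Cells of the KeratinoSens line were plated at 1,500 per well and left for 5 h before compound transfer from DMSO stocks. After a 23 h incubation (37 C, 5% CO2), CellTiter-Fluor was added. Signal was taken as fluorescence intensity 1 h later.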

[2] = Nuclear factor erythroid 2-related factor 2/antioxidant responsive element (Nrf2/ARE) small molecule agonists: luciferase reporter gene qHTS assay in human keratinocytes (AID 1919969); note: nearly all actives have a fitted effect of over 35% in size; note: potency is the fitted concentration of half-maximal effect
[3] = molecular target: Gonadotropin-releasing hormone receptor (Homo sapiens) (UniProt P30968); experiment: Human gonadotropin-releasing hormone receptor (GnRHR) small molecule agonists, calcium flux assay in GnRHR-HEK293 cells (AID 1920063); note: nearly all actives have a fitted effect of over 35% in size; note: potency is the fitted concentration of half-maximal effect
Sequence of Gonadotropin-releasing hormone receptor (Homo sapiens) (P30968 whole entry, looked up): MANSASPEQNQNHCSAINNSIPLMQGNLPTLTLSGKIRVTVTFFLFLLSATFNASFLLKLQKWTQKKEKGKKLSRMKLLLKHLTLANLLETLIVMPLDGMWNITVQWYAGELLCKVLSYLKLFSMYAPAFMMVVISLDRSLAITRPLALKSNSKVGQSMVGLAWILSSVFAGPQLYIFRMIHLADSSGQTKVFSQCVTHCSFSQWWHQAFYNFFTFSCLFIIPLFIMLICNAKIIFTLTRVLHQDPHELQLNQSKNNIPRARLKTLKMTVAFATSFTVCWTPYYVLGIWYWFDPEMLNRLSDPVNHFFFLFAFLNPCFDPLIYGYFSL
Summary of the method: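 Compounds dissolved in DMSO are pin-transferred onto dye-loaded GnRHR-HEK293 cells, which were seeded 18 h before at 37 C/5% CO2. Calcium signal is read as fluorescence intensity at 1 s intervals for 3 min.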

[4] = molecular target: KiSS-1 receptor (Homo sapiens) (UniProt Q969F8); experiment: Human kisspeptin (KISS1R) small molecule agonists, calcium flux assay in KISS1R-HEK293 cells (AID 1920064; active = well fitted curve in the direction sought with a large enough effect in the repeat runs; an effect the other way counts as inactive or inconclusive)
Sequence of KiSS-1 receptor (Homo sapiens) (Q969F8 whole entry, looked up): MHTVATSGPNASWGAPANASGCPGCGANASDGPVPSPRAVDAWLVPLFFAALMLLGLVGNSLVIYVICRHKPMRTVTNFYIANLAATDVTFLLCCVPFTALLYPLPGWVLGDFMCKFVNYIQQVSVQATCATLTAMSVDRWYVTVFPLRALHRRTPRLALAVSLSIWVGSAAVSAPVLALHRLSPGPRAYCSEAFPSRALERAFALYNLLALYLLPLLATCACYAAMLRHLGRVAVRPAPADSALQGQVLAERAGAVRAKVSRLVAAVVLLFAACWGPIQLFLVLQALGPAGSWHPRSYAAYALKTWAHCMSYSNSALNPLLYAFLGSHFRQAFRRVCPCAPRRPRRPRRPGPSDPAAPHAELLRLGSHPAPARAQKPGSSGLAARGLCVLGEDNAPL
Summary of the method: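 Cell line: HEK293, stable human KISS1R. Dye loading 1 h at 37 C after 18 h culture. Read: kinetic fluorescence, 480/540 nm, 3 min at 1 s intervals.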

[5] = G protein-coupled receptor (GPCR) small molecule agonists, calcium flux assay: HEK293 wild type cell line counter screen (AID 1920065)
Summary of the method: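 Tox21 10K compounds, 15 concentrations each in triplicate, pin-transferred in DMSO onto dye-loaded cells; kinetic read at 480/540 nm for 3 min, 1 s intervals.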

[6] = p53 small molecule agonists, cell-based qHTS assay with human liver microsomes: qHTS cell viability counter screen (AID 1963579); note: nearly all actives have a fitted effect of over 45% in size
Summary of the method: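 In this multiplexed counter screen, the reporter plates were subsequently treated with CellTiter-Glo so that cell viability, reflected by luminescence, could be recorded for p53RE-bla cells dosed 16 h with compounds under microsomal activation (HLM and NADPH).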

[7] = p53 small molecule agonists, cell-based qHTS assay with rat liver microsomes: qHTS cell viability counter screen (AID 1963580); note: nearly all actives have a fitted effect of over 45% in size
Summary of the method: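 Counter screen for cytotoxicity under metabolic activation: rat liver microsomes and NADPH, 0.5 mg/mL final each, added with compounds to p53RE-bla HCT-116 cells; 16 h at 37 C, then ATP luminescence read.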

[8] = p53 small molecule agonists, cell-based qHTS assay: qHTS cell viability counter screen (AID 1963581); note: nearly all actives have a fitted effect of over 45% in size
Summary of the method: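 ATP content measured by luminescence in HCT-116 p53RE-bla cells treated 16 h at 37 C, same wells as the reporter screen.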

[9] = molecular target: 5-hydroxytryptamine receptor 2A (Homo sapiens) (UniProt P28223); experiment: 5-hydroxytryptamine receptor 2A (HTR2A) small molecule antagonists, cell-based qHTS assay (AID 1963586); note: nearly all actives have a fitted effect of over 45% in size
Sequence of 5-hydroxytryptamine receptor 2A (Homo sapiens) (P28223 whole entry, looked up): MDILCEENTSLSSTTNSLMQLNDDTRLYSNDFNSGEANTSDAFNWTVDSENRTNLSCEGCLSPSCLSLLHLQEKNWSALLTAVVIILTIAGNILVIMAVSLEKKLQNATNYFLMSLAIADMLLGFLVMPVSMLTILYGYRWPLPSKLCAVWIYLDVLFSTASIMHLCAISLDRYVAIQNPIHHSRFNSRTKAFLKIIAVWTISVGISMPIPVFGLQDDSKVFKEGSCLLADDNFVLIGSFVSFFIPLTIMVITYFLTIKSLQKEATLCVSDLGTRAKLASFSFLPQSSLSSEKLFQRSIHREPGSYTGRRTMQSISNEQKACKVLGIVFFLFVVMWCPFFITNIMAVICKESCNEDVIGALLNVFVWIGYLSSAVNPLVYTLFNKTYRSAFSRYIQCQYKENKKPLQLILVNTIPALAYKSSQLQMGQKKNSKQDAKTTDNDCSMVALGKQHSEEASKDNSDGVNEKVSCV
Summary of the method: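 CHO cells stably expressing human HTR2A were plated for 18 h at 37 C, then loaded with calcium dye for 1 h. Compounds were preincubated 5 min at room temperature before DOI (4 nM solution) was added. Kinetic fluorescence was read for 3 min.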

[10] = molecular target: 5-hydroxytryptamine receptor 2A (Homo sapiens) (UniProt P28223); experiment: 5-hydroxytryptamine receptor 2A (HTR2A) small molecule agonists, cell-based qHTS assay (AID 1963587); note: nearly all actives have a fitted effect of over 30% in size
Summary of the method: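 HTR2A-CHO cells, plated 18 h at 37 C/5% CO2, dye-loaded 1 h at 37 C; compounds in DMSO added by pin tool (agonist mode). Intracellular calcium flux read as kinetic fluorescence on FDSS over 2 min at 1 s intervals.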

[11] = molecular target: Muscarinic acetylcholine receptor M1 (Homo sapiens) (UniProt P11229); experiment: Cholinergic receptor muscarinic 1 (CHRM1) small molecule agonists, cell-based qHTS assay (AID 1963589); note: nearly all actives have a fitted effect of over 35% in size
Sequence of Muscarinic acetylcholine receptor M1 (Homo sapiens) (P11229 whole entry, looked up): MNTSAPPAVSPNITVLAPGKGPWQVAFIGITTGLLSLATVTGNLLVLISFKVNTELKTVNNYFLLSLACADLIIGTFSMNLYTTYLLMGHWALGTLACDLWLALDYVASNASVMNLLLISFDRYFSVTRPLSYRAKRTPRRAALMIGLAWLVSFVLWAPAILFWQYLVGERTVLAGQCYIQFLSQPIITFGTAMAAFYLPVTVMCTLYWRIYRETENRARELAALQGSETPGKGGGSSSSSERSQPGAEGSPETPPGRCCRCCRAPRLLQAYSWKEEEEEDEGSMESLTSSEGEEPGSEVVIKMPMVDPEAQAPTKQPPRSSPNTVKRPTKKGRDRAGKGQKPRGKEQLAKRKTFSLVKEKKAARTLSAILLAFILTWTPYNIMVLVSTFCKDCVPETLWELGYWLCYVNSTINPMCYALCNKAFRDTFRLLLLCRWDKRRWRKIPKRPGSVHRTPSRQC
Summary of the method: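 Homogeneous fluorescence calcium flux, agonist mode. Human M1-expressing CHO cells; compound dosed at 15 concentrations, three independent runs; signal sampled every 1 sec.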

[12] = cAMP Responsive Elements (CRE) small molecule agonists, cell-based qHTS assay (AID 1963590)
Summary of the method: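 HEK 293T cells stably bearing CRE-bla were plated at 2,000 cells per well and rested 18 h. Compounds, positive controls or DMSO were added for 3 h at 37 C. LiveBLAzer B/G substrate was then loaded for 2 h at room temperature.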

[13] = cAMP Responsive Elements (CRE) small molecule antagonists, cell-based qHTS assay (AID 1963591; active = well fitted inhibition curve with a large enough effect in the signal ratio in the repeat runs, not every such curve was filed as active; the % refers to the signal ratio)
Summary of the method: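 First, CRE-bla HEK293T cells settled 18 h at 37 C. Next, compound and 0.25 uM final NKH477 were applied for 3 h. Last, LiveBLAzer B/G substrate was loaded for 2 h at room temperature.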

[14] = molecular target: Beta-2 adrenergic receptor (Homo sapiens) (UniProt P07550); experiment: Adrenergic beta2 receptor (ADRB2) small molecule antagonists, cell-based qHTS assay (AID 1963592); note: nearly all actives have a fitted effect of over 50% in size; note: potency is the fitted concentration of half-maximal effect
Sequence of Beta-2 adrenergic receptor (Homo sapiens) (P07550 whole entry, looked up): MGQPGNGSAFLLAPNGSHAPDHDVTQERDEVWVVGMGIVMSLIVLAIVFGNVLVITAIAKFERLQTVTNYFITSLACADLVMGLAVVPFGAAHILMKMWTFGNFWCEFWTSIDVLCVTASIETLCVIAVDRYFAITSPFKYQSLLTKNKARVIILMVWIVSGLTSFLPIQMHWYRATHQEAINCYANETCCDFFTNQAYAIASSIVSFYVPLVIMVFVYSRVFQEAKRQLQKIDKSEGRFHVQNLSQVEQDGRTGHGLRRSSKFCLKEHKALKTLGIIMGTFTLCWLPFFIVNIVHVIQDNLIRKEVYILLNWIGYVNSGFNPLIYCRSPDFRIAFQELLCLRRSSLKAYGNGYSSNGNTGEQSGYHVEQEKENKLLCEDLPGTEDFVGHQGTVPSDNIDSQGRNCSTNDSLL
Summary of the method: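 Assay format: CHO-ADRB2 cells, 18-20hr seeding at 37C/5% CO2, then compound plus 1nM isoproterenol agonist mix for 0.5hr RT. Homogeneous time-resolved fluorescence cAMP detection after 1hr, expressed as 665/615 nm ratio.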

[15] = molecular target: Beta-2 adrenergic receptor (Homo sapiens) (UniProt P07550); experiment: Adrenergic beta2 receptor (ADRB2) small molecule agonists, cell-based qHTS assay (AID 1963593);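 note: CHO cells stably overexpressing human ADRB2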
Summary of the method: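 CHO cells stably over-expressing ADRB2 were plated overnight at 37C, then dosed with compounds plus a stimulation mix containing 100uM IBMX and 25uM Ro-20-1724 for 0.5hr at room temperature. cAMP was measured by HTRF competition, 1hr.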

[16] = molecular target: D(2) dopamine receptor (Homo sapiens) (UniProt P14416); experiment: Dopamine D2 receptor (DRD2) small molecule agonists, cell-based qHTS assay (AID 1963594); note: nearly all actives have a fitted effect of over 35% in size
Sequence of D(2) dopamine receptor (Homo sapiens) (P14416 whole entry, looked up): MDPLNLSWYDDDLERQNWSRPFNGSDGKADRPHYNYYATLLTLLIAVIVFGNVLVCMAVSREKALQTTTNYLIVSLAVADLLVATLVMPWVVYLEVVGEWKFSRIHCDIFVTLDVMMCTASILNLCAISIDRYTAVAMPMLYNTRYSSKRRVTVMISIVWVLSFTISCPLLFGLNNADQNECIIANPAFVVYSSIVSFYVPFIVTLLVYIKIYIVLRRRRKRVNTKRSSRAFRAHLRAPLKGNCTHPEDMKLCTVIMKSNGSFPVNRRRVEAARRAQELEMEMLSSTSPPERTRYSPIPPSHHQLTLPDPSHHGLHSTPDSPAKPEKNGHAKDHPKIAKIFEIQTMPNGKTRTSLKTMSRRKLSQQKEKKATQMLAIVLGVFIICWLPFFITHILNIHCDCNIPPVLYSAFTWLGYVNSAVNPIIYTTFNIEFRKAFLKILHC
Summary of the method: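 HEK293 cells stably expressing DRD2 were cultured 24 h at 37 C, then given Ro20-1724 (0.1 mM final) and compounds for 10 min at room temperature. NKH477 (200nM) was then added for 30 min. cAMP was read by HTRF.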

[17] = molecular target: D(2) dopamine receptor (Homo sapiens) (UniProt P14416); experiment: Dopamine D2 receptor (DRD2) small molecule antagonists, cell-based qHTS assay (AID 1963595; active = well fitted inhibition curve with a large enough effect in the signal ratio in the repeat runs, with a control signal flat; the % refers to the signal ratio; note: potency is the fitted concentration of half-maximal effect)
Summary of the method: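 Cells were plated and grown for 24 h at 37 °C. Ro20-1724 (0.1 mM final) went in first, then compound for 10 min. NKH477 (200 nM) with quinpirole (12 nM) followed for 30 min at RT, then HTRF detection reagents for 1 h.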

[18] = molecular target: Muscarinic acetylcholine receptor M1 (Homo sapiens) (UniProt P11229); experiment: Cholinergic receptor muscarinic 1 (CHRM1) small molecule antagonists, cell-based qHTS assay (AID 1963588); note: nearly all actives have a fitted effect of over 40% in size
Summary of the method: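 Compounds were tested at 15 concentrations in three independent runs. Dye-loaded CHRM1-CHO cells were exposed 5 min at room temperature before stimulation by acetylcholine added at 50nM. Intracellular calcium was read kinetically on FDSS for 3 min.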

[19] = p53 small molecule agonists, cell-based qHTS assay with rat liver microsomes (AID 1963578)
Summary of the method: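 With rat liver microsomes and NADPH present (0.5 mg/mL final each), p53RE-bla cells are treated with compound for 16 h at 37 C. LiveBLAzer detection mixture is then applied for 2 h at room temperature in the dark.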

[20] = p53 small molecule agonists, cell-based qHTS assay (AID 1963582; active = well fitted activation curve with a large enough effect in the signal ratio in the repeat runs, not every such curve was filed as active; the % refers to the signal ratio)
Summary of the method: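 16 h compound exposure (37 C) of p53 response element–bla cells, preceded by 5 h recovery at 37 C/5% CO2; read-out via LiveBLAzer B/G FRET substrate, 2 h RT, fluorescence intensity.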

Row | Compound | Potency [1] | Potency [2] | Potency [3] | Potency [4] | Potency [5] | Potency [6] | Potency [7] | Potency [8] | Potency [9] | Potency [10] | Potency [11] | Potency [12] | Potency [13] | Potency [14] | Potency [15] | Potency [16] | Potency [17] | Potency [18] | Potency [19] | Potency [20]
1 | CC[N+](CC)(CC(=O)Nc1c(C)cccc1C)Cc1ccccc1 | inactive | inactive | inactive | inactive | inactive | inactive | inactive | inactive | inactive | inactive | inactive | inactive | inactive | inactive | inactive | inactive | inactive |  |  | 
2 | OCc1cccnc1 | inactive | inactive | inactive | inactive | inactive | inactive | inactive | inactive | inactive | inactive | inactive | inactive | inactive | inactive | inactive |  | inactive | inactive |  | 
3 | CCCCCC1=CCCC1=O | inactive | inactive | inactive | inactive | inactive | inactive | inactive | inactive |  | inactive |  | inactive | inactive |  | inactive | inactive | inactive |  |  | 
4 | O=C1NC(=O)c2ccccc21 | inactive | inactive | inactive | inactive | inactive | inactive | inactive | inactive | inactive | inactive | inactive | inactive | inactive | inactive | inactive |  | inactive | inactive |  | 
5 | O=C(O)[C@H](O)[C@@H](O)[C@H](O)[C@H](O)CO | inactive | inactive | inactive | inactive | inactive | inactive | inactive | inactive | inactive | inactive |  | inactive | inactive | inactive |  | inactive | inactive | inactive |  | 
6 | COCc1c(C(C)C)nc(C(C)C)c(/C=C/[C@@H](O)C[C@@H](O)CC(=O)O)c1-c1ccc(F)cc1 | inactive | inactive | inactive | inactive | inactive |  | inactive | inactive |  |  |  |  |  | inactive | inactive | inactive | inactive |  | inactive | 
7 | CC1=CCC2CC1C2(C)C (stereo not drawn) | inactive | inactive | inactive | inactive | inactive | inactive | inactive | inactive |  | inactive | inactive | inactive |  | inactive | inactive | inactive | inactive |  |  | 
8 | CNC(=O)Oc1ccc2c(c1)[C@]1(C)CCN(C)[C@@H]1N2C | inactive | inactive | inactive | inactive | inactive | inactive | inactive | inactive |  |  |  | inactive | inactive | inactive | inactive | inactive | inactive |  |  | inactive
9 | CNC[C@H](O)c1ccc(O)c(O)c1 | inactive | inactive | 110 nM (active) and 233 nM (active) | inactive | inactive | inactive | inactive | inactive |  |  |  |  | inactive |  |  | inactive | 13 µM (active) |  | inactive | inactive
10 | CCCC(=O)O | inactive | inactive | inactive | inactive | inactive | inactive | inactive | inactive | inactive | inactive |  | inactive | inactive | inactive | inactive | inactive | inactive | inactive |  | 
11 | CC1=CC2C3CC(C=C3C)C2C1 (stereo not drawn) | inactive | inactive | inactive | inactive | inactive | inactive | inactive | inactive | inactive |  | inactive | inactive | inactive |  |  | inactive | inactive | inactive |  | 
12 | COc1ccc(NC(C)=O)cc1N | inactive | inactive | inactive | inactive | inactive | inactive | inactive | inactive | inactive |  | inactive | inactive | inactive | inactive |  | inactive | inactive | inactive |  | 
13 | F[B-](F)(F)F | inactive and 31.1 µM (active) | inactive | inactive | inactive | inactive | inactive | inactive | inactive | inactive | inactive | inactive | inactive | inactive | inactive | inactive | inactive | inactive | inactive |  | 
14 | c1ccc2[nH]c(-c3cscn3)nc2c1 | inactive | 27.3 µM (active) and 6.68 µM (active) | inactive | inactive | inactive | inactive | inactive | inactive |  |  |  | inactive | inactive | inactive | inactive | inactive | inactive |  |  | 
15 | CCCOCC(C)O (stereo not drawn) | inactive | inactive | inactive | inactive | inactive | inactive | inactive | inactive | inactive | inactive | inactive | inactive | inactive | inactive | inactive | inactive |  | inactive |  | 
16 | COC(=O)[C@H]1[C@H]2C[C@@H]3c4[nH]c5cc(OC)ccc5c4CCN3C[C@H]2C[C@@H](OC(=O)c2cc(OC)c(OC)c(OC)c2)[C@@H]1OC | 48.5 µM (active) and inactive | inactive | inactive | inactive | inactive | inactive | inactive | inactive |  |  |  |  |  | 54.4 µM (active) and 19.9 µM (active) and inactive |  |  | inactive |  | inactive | inactive
17 | C1CCCNCC1 | inactive | inactive | inactive | inactive | inactive | inactive | inactive | inactive | inactive | inactive | inactive | inactive | inactive | inactive | inactive | inactive | inactive | inactive |  | 
